Screening results from PubChem.
Pf Dd2 growth = inhibitors of Plasmodium falciparum Dd2 growth; hit rate 4.3% among 120,000; P. falciparum Dd2 growth, SYBR Green, 72 h; AID 1347417; Potency, µM (titrated, usually from 28.9 µM), inactives show at the top dose activity, negative = inhibition, usual class: inhibitors; active = well fitted inhibition curve with a large enough effect;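 note: plate controls were DMSO vehicle for no effect and reference drug for full effect; nearly all actives have a fitted effect of over 65% in size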
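Readout: SYBR Green fluorescence, 485 nm excitation, 535 nm emission, after ~16 h lysis at 37C. Before that, Dd2-infected red cells (2.5% hematocrit) grew 72 h with compound, 29 uM top final concentration.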
* = called active by the depositor; i = inactive; [ ] = dose if it differs, or a comment. Many of the other results were omitted from the sample, so hits are more common in it than they were. Potency is the fitted concentration of half-maximal effect.

SMILES	Pf Dd2 growth
CC(=O)c1cccc(-n2c(=O)c3c4c(sc3n(CC(=O)Nc3ccccc3F)c2=O)CN(C(C)=O)CC4)c1	17%
CCCNC(=O)N1CCC(N2C(=O)[C@H](OC)[C@@H]2c2ccncc2)CC1	1%
O=C(Nc1nc2n(n1)C(c1ccc(F)cc1)C=C(c1ccc(Cl)cc1)N2)c1ccc([N+](=O)[O-])cc1 (configuration not stated)	4µM*
Cc1ccc(-c2nnc(Nc3ccc(O)cc3)c3ccccc23)cc1S(=O)(=O)N1CCOCC1	8.9µM*
Cc1cccc(CSc2nc3cccnc3n2Cc2ccc(C(=O)NCc3ccco3)cc2)c1	-14%
C[C@@H](NC(=O)C[C@@H]1c2nc(-c3cccnc3)sc2C[C@@H]2[C@](C)(CO)[C@H](O)CC[C@]21C)c1ccccc1	-24%
O=C(Cn1nc2n(c1=O)CCCCC2)Nc1ccc2c(c1)OCO2	29%
COc1ccc(Cl)cc1NC(=O)c1cc(S(=O)(=O)N2CCC(C)CC2)cn1C	28%
O=C(C1CC2(CCNCC2)CN1)N1CCc2c(nc(CC3CC3)[nH]c2=O)C1 (configuration not stated)	3%
COc1ccc(C(=O)Nc2ccc3nc(N4CCC(C)CC4)cc(C)c3c2)cc1	-12%
Fc1cccc(-c2nnn3c2nc(NCc2ccc4c(c2)OCO4)c2ccccc23)c1	8%
Cc1noc(C)c1C(=O)N1Cc2ccccc2CC2(CCN(CC3CCNCC3)CC2)C1	17%
COc1ccc(-c2cc(C(C)=O)c(C)n2CCC(=O)NCc2ccccc2OC)cc1	-13%
C[C@]1(O)CCN(C(=O)c2ccc(-c3cnco3)cc2)C[C@@H]1O	0%
O=C(NC1CCCC1)c1ccc(CSc2nc3cccnc3n2Cc2ccccc2)cc1	13%
COc1ccc(CCNc2ncnc3c2CN(c2ccc(OC)cc2)C(=O)CN3C)cc1	-14%
CN1CCN(c2nc3c(c(=O)[nH]2)CCN(Cc2ccc(F)cc2F)CC3)CC1	35%[5.79 µM]
CCCc1nc(C)cc(N2CCC(NCCc3ccc(Cl)cc3)CC2)n1	10µM*
CC(=O)Nc1ccc(NC(=O)Cn2ccn3nc(-c4ccc(F)cc4)c(CO)c3c2=O)cc1	11%
Cc1ccc(NC(=O)CC2Nc3ccccc3NC2=O)cc1C (configuration not stated)	-6%
Cc1cccc(Nc2nc(-c3ccccc3)nc3ccccc23)c1	-20%
COc1ccc(-c2nc(-c3ccccc3)c(-c3ccc(F)cc3)[nH]2)c(OC)c1C	11µM*
CN1CCCCCCN(S(=O)(=O)c2cccc(F)c2)[C@H]2CCC[C@H]2C1=O	2.5µM*
COc1ccc(-c2cc(N3CCN(C(=O)c4cccc(OC)c4OC)CC3)n[nH]2)cc1	-8%
COCC(=O)NC[C@H]1O[C@@H](CC(=O)N2CCN(c3ccccc3)CC2)[C@H](O)[C@@H]1O	-11%[44.1 µM]
SMILES	Pf Dd2 growth
CC[C@H]1CN(Cc2ccc(OC)cc2O)CC[C@H]1CC(=O)N1CCOCC1	7.9µM*
COC(=O)c1nnn(-c2cccc(C)c2)c1C(=O)OC	6%
O=C(NC1CC1)c1ccccc1OC1CN(C2CCC2)C1	2.8µM*
O=C(CN1C(=O)C2(SCC(=O)N2c2cccc(Cl)c2)c2ccccc21)NCc1ccccc1 (configuration not stated)	11µM*
COc1ccc2nc(N(Cc3cccnc3)C(=O)C3CCCCC3)sc2c1	2.5µM*
CN1CCN(Cc2nc(C3(O)CCN(CC4CCCCC4)CC3)cs2)CC1	10µM*
COc1cccc(-c2nc3cc4c(cc3cc2CN2CCSCC2)OCO4)c1OC	11µM*
Cc1nn(-c2ccc(C(F)(F)F)cc2)c(C)c1[C@@H]1C=C[C@@H](NC(=O)NC(C)C)C1	i
COCCNC(=O)C[C@@H]1C[C@H]2O[C@H](CNC(=O)NC(C)C)[C@@H](O)[C@H]2O1	-7%[44.1 µM]
CC1CCN(c2ccc(-c3cccc(N)c3)nn2)CC1	-12%
CCc1ccc(S(=O)(=O)c2cn(C)c3cc(N4CCOCC4)c(F)cc3c2=O)cc1	-19%
CC(C)c1ccc(OCC(=O)c2ccc3c(c2)N(CCCC(=O)N2CCOCC2)C(=O)CO3)cc1	13µM*
Cc1ccccc1-n1nnnc1C(c1ccccc1)N(C)C(=O)c1cn[nH]n1 (configuration not stated)	-16%
O=C(COc1ccccc1)N1C[C@@H]2C[C@H](C1)c1c(NS(=O)(=O)c3ccccc3)ccc(=O)n1C2	-25%
Cc1ccccc1Nc1nnc(-c2ccc(C)c(S(=O)(=O)N3CCN(C)CC3)c2)c2ccccc12	40%
CCCCc1cc(C[C@H]2CNCC[C@H]2CC(=O)N(C)Cc2ccccc2)no1	6.3µM*
O=C(Nc1nncs1)C1CC(=O)N(c2n[nH]c3cccc(F)c23)C1 (configuration not stated)	-20%
CCn1nc(C)c(CN2CCC3(CC2)CN(c2ccncn2)CC3CO)c1C (configuration not stated)	6%
O=C(CSc1nnc(-c2ccc([N+](=O)[O-])cc2)o1)Nc1ccccc1	12%
CCOc1ccc(N(C(=O)Cn2nnc3ccccc32)C(C(=O)NCc2ccccc2)c2ccc(OC)cc2)cc1 (configuration not stated)	-22%
CC(C)C1=NOC2(CCN(C(=O)c3ccc(Cl)cc3)CC2)C1	0%
C[S+](=O)([O-])CCn1ncc2cc(OCc3cccc(-c4cncnc4)c3)ccc21	i
O=C([C@@H]1C[C@@H](O)[C@H](O)[C@@H]2NC(=S)N(c3ccc(Cl)cc3)[C@@H]21)N1CCCCC1	i
CCCc1ccc(S(=O)(=O)NC2CCN(c3ccc(=O)n(CC4CC4)n3)CC2)cc1	i
CN(Cc1cccn1C)C(=O)Cc1ccc(F)cc1	11%[44.1 µM]
SMILES	Pf Dd2 growth
O=C(NC1CCCC1)c1ccc2c(=O)n(Cc3ccccc3)c(SCc3ccccc3)nc2c1	21%
CCc1cccc(-n2nnnc2N2CCN(C(=O)NC(C)c3ccccc3)CC2)c1 (configuration not stated)	-14%
Cc1nn(-c2ccc(C(C)(C)C)cc2)c(C)c1[C@@H]1C=C[C@@H](NC(=O)NC(C)C)C1	10µM*
COc1ccccc1C(=O)Nc1ccc([C@H]2OCC(=O)N(Cc3ccccc3)[C@@H]2CO)cc1	-9%
CCC1=Nc2cc(C(=O)NC3CCC(C)CC3)ccc2Sc2ccc(C)cc21 (configuration not stated)	10µM*
Cn1cc(C(=O)N2CCCC(Cc3noc(-c4ccncc4)n3)C2)cn1 (configuration not stated)	11%
COc1ccc(C(=O)N2CCCn3nc(C)c(-c4ccccc4-c4ccccc4)c32)cn1	i
O[C@@H]1C[C@@H](c2nc(Cc3ccccc3)no2)N(CCCc2ccccc2)C1	i
O=C1CCN(C(=O)C2(c3ccccc3)CC2)CCCCCCN1	-23%
O=C(NCc1ccco1)N1CCCC2(C1)Nc1cccnc1NC2=NCc1ccccc1 (configuration not stated)	22%[5.79 µM]
COc1ccc(C(=O)N2CCC3(CC2)N=C(c2ccc(Cl)cc2)NO3)cc1OC	-17%
CC(=O)N1CCN(c2nc3c(s2)CC(C(=O)NCc2ccccc2C)CC3)CC1 (configuration not stated)	i
Cc1ccccc1OCc1ccc(-c2nc(C#N)c(N3CCN(c4ccccc4)CC3)o2)o1	11µM*
O=C(Nc1ccc2nc(SCC(=O)N3CCOCC3)sc2c1)c1cccc(Br)c1	-6%
CCCN1C(=O)Cc2ccccc2C1C(=O)O (configuration not stated)	i
COc1cc(CNc2ccc3[nH]c(=O)[nH]c3c2)cc(Br)c1OCc1ccc(F)cc1	13µM*
CC(=O)Nc1ccc(C(=O)NC2CCN(c3cc(-c4cccs4)[nH]n3)C2)cc1 (configuration not stated)	i
CC(C)CN1C(=O)c2cccn2CC1C(=O)N1CCN(Cc2ccc3c(c2)OCO3)CC1 (configuration not stated)	-24%
CC(Cc1cnccn1)NC(=O)c1ccc2nc(-c3ccc(F)cc3)cn2c1 (configuration not stated)	-17%
